# Test results reported in ChEMBL document CHEMBL3988442, “University of Dundee, Small-Polar-MMV Screening Library” (2021).
# The whole screen tested about 48,000 compounds, of which about 13,000 (27%) showed an effect of 50% or more. Some of the results follow.
# System: Wolbachia pipientis
# Test: Anti-Wolbachia Cell-Based Screen
# Type: functional
# Parameters: scale not given: in the data most compounds retested in dose-response had high values
# Details: 5 µM
row,SMILES,Percent Effect [%]
1,CNC(=O)CN1C(=O)CCC12CCCN(Cc1cccc(F)c1)C2.O=C(O)C(F)(F)F.O=C(O)C(F)(F)F (configuration not stated),0.4911
2,CCc1ccc(C2CCCN2C(=O)CNC(=O)CCC(C)C)o1 (configuration not stated),9.018
3,O=C1N[C@@H]2CCN(C(=O)C3CCCC3)[C@@H]2C(=O)N1c1ccc(F)cc1,-1.999
4,Cc1ccc(C)c(CC(=O)Nc2cnccc2SCCCO)c1,3.451
5,CNC(=O)c1ccc(Cn2ccnc2S(C)(=O)=O)cc1,-4.025
6,Cc1c(-c2n[nH]c3c2CN(CC2CCOC2)CC3)cccc1C(F)(F)F (configuration not stated),-2.371
7,Cc1cc(C(=O)NCc2ccccc2CN(C)Cc2ccco2)on1,21.5
8,Cc1occc1C(=O)N(CCN(C)C)Cc1ccccn1,-8.298
9,Cc1ccc(N2CC[C@@H]3[C@@H](CO[C@H]3CNC(=O)c3ccco3)C2)nn1,1.851
10,COCCN1CCOCC2(CCN(c3cnccn3)CC2)C1.O=C(O)C(F)(F)F,-15.76
11,Cn1cc(CN2CCC3(CCCN(Cc4ccccn4)C3)CC2)cn1,-1.039
12,CCc1cc(N2CCS(=O)(=O)CC2)n2nc(C)c(C)c2n1,1.934
13,CNc1ncc(C(=O)N2CC[C@@](O)(C3CCOCC3)[C@H](C)C2)cn1,-7.674
14,Cc1cccnc1CN1CCN(Cc2ccc(-c3cc[nH]n3)o2)CC1,0.5837
15,Cc1cccc(CN2CCc3onc(CN(C)C)c3C2)n1,101.4
16,CN1CC(=O)N(C2CCNC2)Cc2c(NC3CCCC3)ncnc21 (configuration not stated),104.3
17,Cc1nn(C)c2c(N3CCN(C(=O)C4CCC4)CC3)ncnc12,3.567
18,COc1ccc(NC2CCN(C3CC3)C2=O)cn1 (configuration not stated),-16.66
19,Nc1cc(C(=O)NCC2CCN(Cc3cccc(O)c3)C2)ccn1 (configuration not stated),-106.2
20,Cc1cnn(CCNCC(=O)Nc2ccc(Br)cn2)c1,-4.986
21,Cc1nc(NC(=O)CN2C(=O)c3ccccc3NC2C(C)C)sc1C (configuration not stated),126.1

row,SMILES,Percent Effect [%]
1,O=C(Nc1cccnc1)N1CCC(n2ccc(C(F)(F)F)n2)CC1,-10.86
2,O=S(=O)(CCNC1CCc2ncnn2C1)c1ccc(Cl)cc1 (configuration not stated),86.02
3,CN(CCC1CCOCC1)C(=O)C1CCC(=O)N(Cc2ccccn2)C1 (configuration not stated),12.01
4,O=C(CCn1cccn1)N1CC[C@@H](c2ccc3ccccc3c2)[C@H](O)C1,28.28
5,CCOc1ccc(CCCC(=O)N2CCC(C(=O)NC)C2)cc1C (configuration not stated),83.39
6,COc1cccc(CNc2cnn(C)c(=O)c2Cl)c1,-15.43
7,CN(C)c1cnn(CC(=O)N2CCCCCC2)c(=O)c1,2.501
8,Fc1cccc(N2CCCC3(C2)CN(c2cnccn2)CCO3)c1 (configuration not stated),1.052
9,COc1ccc(-c2cnc3c(c2)CN(C2CC2)C(=O)CCN3)cc1,106.7
10,CC(C)n1ccnc1C1CCN(Cc2ccc(Cl)s2)CC1,-8.213
11,CCN(CC)Cc1cc(=O)n2c(n1)CN(C(=O)c1ccc[nH]1)CCC2,89.92
12,COC[C@H]1CCC[C@]12CN(S(=O)(=O)c1cccs1)CCO2,-5.962
13,COCCCNc1c(-c2ccccc2)c(=O)c1=O,111.1
14,O=C(N[C@]12CC1CN(C(=O)c1ccco1)C2)c1ccoc1 (some centres not stated),-22.61
15,CSc1ccc(C(=O)N2C[C@H]3CC[C@@H]2CN(Cc2ccccc2)C3)cc1,17.05
16,COCCN(Cc1sccc1C)c1nc(C)nc2sccc12,-3.328
17,Cc1cccc2nc(CN3CCCC(Cn4ccnn4)C3)cc(=O)n12 (configuration not stated),-2.392
18,O=C(C1CCCC1)N1CCC(Nc2ccncn2)CC1,23.24
19,COc1ccc(CNC(=O)NCc2ccc(C)cc2)cn1,-5.418
20,Cc1nccn1-c1cc(CNC(=O)N2CCSCC2)ccn1,-3.633
21,Cc1csc2c(C3CCCN(C(=O)CCn4ccnc4)C3)nc(C)n12 (configuration not stated),85.68

row,SMILES,Percent Effect [%]
1,Cc1occc1C(=O)N1C[C@@H](C(=O)NCc2ccco2)C[C@H]2OCC[C@H]21,100.5
2,COc1cccc(CN(C)C(C)c2ccco2)c1OCCn1ccnc1 (configuration not stated),-0.9941
3,CC(C)(C)n1nnnc1CN(CCc1ccccc1)Cc1ccccc1,189.2
4,O=C(O)C(F)(F)F.O=C(O)C(F)(F)F.c1cnc(NCc2ncn3c2CN(Cc2cccnc2)CCC3)nc1,4.407
5,C1CC(NCc2nnc(C3CC3)o2)CN(Cc2noc(C3CC3)n2)C1 (configuration not stated),132.9
6,COc1ccc(CN2C[C@@H]3COC[C@@H](N4CCN(C)CC4)[C@@H]3C2)cc1.O=C(O)C(F)(F)F.O=C(O)C(F)(F)F.O=C(O)C(F)(F)F,13.92
7,Cl.Cl.O[C@@H]1C[C@@](CNCC2CCCC2)(COc2cccnc2)C[C@@H]1O,-14.64
8,CN1CC(c2ccccc2)CC2(CCN(C(=O)c3cccnn3)CC2)C1 (configuration not stated),0.4144
9,CN(Cc1ccco1)Cc1cncc2c1CCN(Cc1ccoc1)C2.Cl.Cl.Cl,96.91
10,O=C(CCn1c(=O)oc2ccccc21)NCC(O)c1ccccc1 (configuration not stated),124.9
11,CC(C)Cc1noc(CN(C)C(=O)CCNC(=O)c2ccccc2F)n1,-3.806
12,CC(=O)Nc1cccc2c1ccn2CC(=O)NC(C)C,119.7
13,Fc1cccnc1OC[C@@]12CCO[C@@H]1CCN(CC1CCOCC1)C2.O=C(O)C(F)(F)F.O=C(O)C(F)(F)F,11.98
14,Cc1cc(C2CCCN(CC(=O)Nc3nc4c(s3)CCC4)C2)n[nH]1 (configuration not stated),7.579
15,CC(C)(C)C(=O)N1C[C@@H]2COC[C@]2(c2nnc(C3CC3)o2)C1,1.473
16,CC(=O)N1CCOCC2(C1)CN(S(C)(=O)=O)CCO2 (configuration not stated),-9.255
17,CNc1cccc(CC2COCCN(C(=O)c3cccnc3)C2)n1 (configuration not stated),118.9
18,Cc1noc(C2CCCN(C(=O)c3ccc(Cl)cc3F)C2)n1 (configuration not stated),-0.5657
19,OCC1(CC2CC2)CCCN(Cc2ccc(C(F)(F)F)nc2)C1 (configuration not stated),-8.11
20,COc1ccc(N2CCC(N(C)C(=O)C(C)SC)CC2)cc1 (configuration not stated),1.657
